The record followed here is article PMC4336329 (PLoS ONE, 2015).

In all, about 310,000 compounds went through this assay and about 14,000 (4.5%) showed an effect of 50% or more. The effect is printed as a negative number. What follows is part of a selection rich in strong results, with near analogues and random picks from the rest.
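Note: peak tail current of the secondary pulse compared with the same well before compound.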

In this experiment the target is human ether-à-go-go-related gene (hERG) potassium channel (human, UniProt Q12809). Briefly: primary screen, population patch clamp on CHO cells stably expressing hERG; higher = less effect of the substance.
human ether-à-go-go-related gene (hERG) potassium channel, sequence (Q12809 whole entry, looked up): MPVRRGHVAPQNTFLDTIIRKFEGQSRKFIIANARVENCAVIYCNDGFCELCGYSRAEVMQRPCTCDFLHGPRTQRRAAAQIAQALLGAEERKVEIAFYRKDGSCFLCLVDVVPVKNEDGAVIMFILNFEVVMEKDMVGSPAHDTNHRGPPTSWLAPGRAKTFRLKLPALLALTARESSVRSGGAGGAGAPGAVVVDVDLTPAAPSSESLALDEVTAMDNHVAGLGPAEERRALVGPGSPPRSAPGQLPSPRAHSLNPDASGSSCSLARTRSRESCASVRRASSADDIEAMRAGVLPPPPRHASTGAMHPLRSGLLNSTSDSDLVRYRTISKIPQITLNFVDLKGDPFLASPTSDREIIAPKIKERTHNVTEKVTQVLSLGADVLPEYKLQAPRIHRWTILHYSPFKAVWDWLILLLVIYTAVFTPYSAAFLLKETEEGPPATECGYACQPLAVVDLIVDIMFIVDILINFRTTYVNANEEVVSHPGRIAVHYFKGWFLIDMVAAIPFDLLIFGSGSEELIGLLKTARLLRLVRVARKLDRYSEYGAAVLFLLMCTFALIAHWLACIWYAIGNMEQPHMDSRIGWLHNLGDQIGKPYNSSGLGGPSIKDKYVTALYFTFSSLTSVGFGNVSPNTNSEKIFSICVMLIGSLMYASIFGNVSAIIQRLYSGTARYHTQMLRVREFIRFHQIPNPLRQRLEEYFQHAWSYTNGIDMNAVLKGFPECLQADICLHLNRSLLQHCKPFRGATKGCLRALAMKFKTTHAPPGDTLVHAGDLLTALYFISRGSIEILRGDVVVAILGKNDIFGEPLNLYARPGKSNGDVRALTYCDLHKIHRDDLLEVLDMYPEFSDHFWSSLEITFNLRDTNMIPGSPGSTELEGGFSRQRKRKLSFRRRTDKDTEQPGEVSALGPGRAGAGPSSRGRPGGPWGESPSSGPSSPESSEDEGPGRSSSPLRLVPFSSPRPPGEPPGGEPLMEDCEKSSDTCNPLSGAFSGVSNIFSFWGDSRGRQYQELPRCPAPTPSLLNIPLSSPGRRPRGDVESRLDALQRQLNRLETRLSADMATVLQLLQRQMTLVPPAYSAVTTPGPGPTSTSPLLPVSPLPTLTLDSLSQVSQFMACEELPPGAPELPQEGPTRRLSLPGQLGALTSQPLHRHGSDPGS
In the case of `Cc1ccc(S(=O)(=O)N2CCC(C(=O)N3CCN(c4ccccn4)CC3)CC2)cc1`, the “hERG current change (%, negative = inhibition) at 10uM” value is given as -19.4%.
`O=C(CCCCl)NC1=NN(c2ccccc2)C(=O)C1`: the “hERG current change (%, negative = inhibition) at 10uM” value is -4.99%.
Next, `O=C(CN1CCN(c2cccc(Cl)n2)CC1)N1CC(O)CO1` (stereo not drawn): 19.6%; `CCCCC(=O)Nc1cc(C)c2c(=O)oc3ccccc3c2n1`: 4.39%; `Cc1ccc(S(=O)(=O)N2CCCCC2)cc1NC(=O)c1cc(=O)[nH]c2ccccc12`: -6.61%.
In the case of `O=C(COC(=O)c1cnccn1)c1ccc(Br)cc1` it was 0.614%.
Next, `Cc1cc(Nc2ccc(O)cc2)n2c(nc3ccccc32)c1C#N`: 16.6%; `Nc1nc(NC(=O)/C=C\C(=O)O)nn1-c1ccccc1`: 27.8%.
In the case of `Cc1[nH]n(-c2ccc([N+](=O)[O-])cc2)c(=O)c1C=NCCN1CCN(C(=O)c2ccccc2)CC1`, the “hERG current change (%, negative = inhibition) at 10uM” value was -71.6%.
Next, `Cl.NS(=O)(=O)c1ccc(CCNCc2cc(Br)ccc2OCc2ccccc2F)cc1`: -75.9%.
Next, `COc1ccc(S(=O)(=O)N2CCN(CC(=O)Nc3cccc(F)c3)CC2)cc1`: -54.1%; `COc1cc(O)c(C(CC(=O)N2CCCCC2)c2ccc3c(c2)OCO3)c(OC)c1` (stereo not drawn): 5.41%.
In the case of `COc1cc(C(=O)N2CCN(c3ccccc3O)CC2)ccc1OCC(=O)N1CCOCC1`, the “hERG current change (%, negative = inhibition) at 10uM” value was 3.06%.
Next, `[Br-].c1ccc(-c2cn(-c3ccccc3)c3[n+]2CCS3)cc1`: -5.74%.
Next, `C=CCC(=O)NC1CC(C)(C)Cc2c1cnn2-c1ccc(C)cc1` (stereo not drawn): -69.7%; `CCCOc1ccccc1/C=C1\SC(N2CCCCC2)=NC1=O`: -12.3%.
Turning to `O=C(CSc1ccc2nnc(CCNC(=O)c3ccccc3)n2n1)NCc1ccccc1`, the “hERG current change (%, negative = inhibition) at 10uM” value is given as -8.24%.
Next, `Cc1ccc(SCC(=O)NC(C)(C)C)cc1`: -8.22%; `COc1ccc(NC(=O)CN2CCN(S(=O)(=O)c3ccc(Cl)cc3)CC2)cc1`: -79.7%.
For `Cc1nc2ccc(-c3nc4ccccc4[nH]3)cc2[nH]1`, the “hERG current change (%, negative = inhibition) at 10uM” value is 7.78%.
In the case of `CCCn1nnnc1NCc1ccc(C(C)C)cc1` it was 4.94%; in that of `CC(C)CC(C(=O)NC1CCCC1)N(Cc1cccs1)C(=O)c1snc(C(N)=O)c1N` (stereo not drawn), -40.5%.
Consider `NCCNc1ccc([N+](=O)[O-])c2cccnc12`, for which the “hERG current change (%, negative = inhibition) at 10uM” value is listed as 1.29%.
Next, `COc1ccc(-c2nc(CS(=O)CC(=O)NCc3cccnc3)c(C)o2)cc1OC` (stereo not drawn): -2.9%; `COc1ccc(CCNC(=O)c2c(N)n(CCN3CCOCC3)c3nc4ccccc4nc23)cc1OC`: -8.6%; `N=c1c2c(-c3ccccc3)c(-c3ccccc3)n(Cc3ccccc3)c2ncn1CCO`: -37.6%.
In the case of `Cc1nc(SCC(=O)Nc2ccc(CN3CCCC3)cc2)c2c(C)c(C)sc2n1` it was -35.3%.
Next, `Cc1cc(Cl)ccc1OC(C)C(=O)OCC(=O)Nc1ccc2[nH]c(=O)[nH]c2c1` (stereo not drawn): -3.04%; `COc1ccc(CCN(C)C2CCCN(S(=O)(=O)N(C)C)C2)cc1OC` (stereo not drawn): -8.26%; `O=C(Nc1cc(Sc2ccccn2)cc([N+](=O)[O-])c1)c1ccc(Cl)cc1`: 11.6%.
For the compound `Br.N=c1n(CCN2CCOCC2)c2ccccc2n1CC(=O)c1ccc(Cl)c(Cl)c1`, the “hERG current change (%, negative = inhibition) at 10uM” value is -73.2%.
In the case of `Cc1ccc(/C=N/NC(=O)c2ccc(Cn3cc([N+](=O)[O-])cn3)o2)cc1` it was -65%; in that of `CC(NC(=O)CSc1nc2ccc(N)cc2s1)c1ccccc1` (stereo not drawn), 32%; in that of `CCOC(=O)N1CCN(CC(=O)Nc2cccc(Br)c2)CC1`, -18.9%.
In the case of `CC1CCc2c(sc(NC(=O)COC(=O)c3ccccc3NCc3ccco3)c2C#N)C1` (stereo not drawn) it was 7.34%.
Next, `CCOc1ccc2[nH]c(=O)c(CN(Cc3ccccc3)C(=O)N3CCCC3)cc2c1`: 9.28%.
Regarding `Cc1cc(C)c2nc(N3CCCN(C(=O)c4cnccn4)CC3)c(C#N)cc2c1`, the “hERG current change (%, negative = inhibition) at 10uM” value is recorded as -38.5%.
Next, `Cc1ccc(C(=O)Nc2ccc(N3CCN(C(=O)c4ccco4)CC3)cc2)cc1`: 10.4%; `CC(C)(C)c1ccc(OCC(O)CN2CCc3ccccc3C2)cc1.Cl` (stereo not drawn): -50.3%.
Next, `Cc1cccc(NC(=O)CSCC(=O)Nc2ccccc2N2CCCCC2)c1`: -1.89%; `CCOC(=O)C1(CC2CCCCO2)CCN(C(=O)Nc2ccc3c(c2)OCO3)CC1` (stereo not drawn): 15.9%.
As for `O=C1CCc2cc(S(=O)(=O)N3CCN(Cc4ccc5c(c4)OCO5)CC3)ccc2N1`, the “hERG current change (%, negative = inhibition) at 10uM” value is -70.1%.
With `CCOC(=O)[C@H]1[C@H]2COc3ccc(C)cc3[C@@H]2N2C(=O)CN(Cc3ccc(C)cc3)C(=O)[C@@]12C`, the “hERG current change (%, negative = inhibition) at 10uM” value is 4.36%.
In the case of `Cc1cc(-n2c(C)cc(C(=O)COc3ccccc3[N+](=O)[O-])c2C)no1`, the “hERG current change (%, negative = inhibition) at 10uM” value was -4.91%.
In the case of `CC1CC(C)CN(S(=O)(=O)c2ccc3oc(=O)ccc3c2)C1` (stereo not drawn) it was -59.5%.
